Results as given in PubChem BioAssay AID1508625 (Wald Lab, School of Medicine, Case Western Reserve …, 2021).

Assay: enhancers of NK cell killing of ovarian tumor cells, primary screen, imaging, OVCAR3, primary NK cells, calcein-AM imaging (AID 1508625);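 also: compound given to NK cells 16 h before adding targets at 1.5 to 1 ratio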
Conditions: OVCAR3 lysis by primary NK cells, at 5 µM; z-score: measured here: robust Z-score, single-point normalisation

SMILES	corrected activity, negative = more killing [%]	z-score
CCc1ccc(N2C(=O)CSC2c2ccc(Br)cc2)cc1 (stereo not drawn)	-3.8	-1.62
O=[N+]([O-])c1ccc(Nc2ncnc3ccccc23)cc1	-1.89	-1.01
CC(C)(C)c1ccc(C(=O)Nc2ccc(Cl)c(NC(=O)c3ccccc3)c2)cc1	-4.21	-1.49
CON1C(=O)C(C)(C)N(OC)C(=O)C1(C)C	2.31	0.733
COc1cc(C(=S)N2CCCCC2)ccc1OC(=O)c1ccc(C)cc1	-4.49	-1.39
COc1ccc2nc3oc(C(=O)NCCc4ccc(Cl)cc4)cc3cc2c1	-5.81	-1.43
COc1ccc(NC(=O)CN(C)S(=O)(=O)c2cccs2)cc1OC	-4.46	-1.26
CCCCNC(=O)c1cc(Nc2ccc(CC)cc2)nc2ccccc12	-8.29	-2.03
N#Cc1cccn1Cc1ccccc1Cl	-4.07	-1.1
O=C(CCn1c(SCc2ccccc2Cl)nc2cc3c(cc2c1=O)OCO3)N1CCN(c2ccccc2)CC1	-5.52	-1.46
CC(C(=O)NCCCN1CCOCC1)c1ccc([N+](=O)[O-])cc1 (stereo not drawn)	-5.52	-3.07
O=C(NCC1CCCO1)c1ccc(COc2ccc(Cl)cc2)cc1 (stereo not drawn)	-2.84	-1.58
C=CCn1c(=S)[nH]c2cc(C(=O)Nc3cccc(C(F)(F)F)c3)ccc2c1=O	-6.01	-1.91
CCc1cccc(NC(=O)CN(C)S(=O)(=O)c2cccs2)c1	-4.79	-1.36
CC(=O)c1cccc(NC(=O)C2CCN(C(=O)c3ccc(F)cc3)CC2)c1	-3.29	-1.22
Cn1c(SCC(=O)Nc2cccc3ccccc23)nc2c([nH]c3ccccc32)c1=O	-9.34	-2.32
Cc1ccc(N2C(=O)CC(NCCc3ccc(F)cc3)C2=O)cc1 (stereo not drawn)	-3.27	-1.25
Cc1c(C(=O)OC(C)C)sc(NC(=O)c2cc3ccccc3c(=O)o2)c1C(=O)OC(C)C	-4.01	-1.65
CCC1=NN(C(=O)c2cccc(Cl)c2)C(O)(C(F)(F)F)C1 (stereo not drawn)	-2.2	-0.839
O=C(Nc1ccc(N2CCN(Cc3ccccc3Cl)CC2)cc1)c1ccco1	1.61	0.895
Cn1c(SCC(=O)c2ccccc2)nc2c([nH]c3ccccc32)c1=O	-5.65	-1.41
CC(=O)SCCC(=O)N1C(C)CCCC1C(=O)O (stereo not drawn)	-3.02	-1.19

SMILES	corrected activity, negative = more killing [%]	z-score
O=C(O)CN1C(=O)c2ccc(C(=O)O)cc2C1=O	-5.22	-1.62
CN(C)S(=O)(=O)c1ccc(C(O)=C2C(=O)C(=O)N(Cc3cccnc3)C2c2ccc(Cl)cc2)cc1 (stereo not drawn)	-2.24	-0.973
Cc1occc1C(=O)N1N=C(C2CC2)CC1(O)C(F)(F)F (stereo not drawn)	-2.75	-1.13
C=CCn1c2ccccc2c2nnc(SCc3[nH]c(C(=O)OCC)c(C)c3C(C)=O)nc21	-1.4	-0.435
CCOC(=O)c1conc1-c1cccs1	-0.622	-0.198
O=C(Nc1ccc(Cc2ccncc2)cc1)C1CCC(N2C(=O)C3CC=CCC3C2=O)CC1 (stereo not drawn)	-4.96	-1.89
S=C1CSc2ccccc2N1	-1.4	-0.377
N=C1NC(=O)C(=Cc2ccc(F)cc2)S1	-5.91	-2.51
O=C(NN=Cc1c(Br)cc(Br)c(O)c1Br)c1ccncc1	-1.17	-0.607
Cc1ccc2c(C)nc(SCc3ccc(Cl)cc3)nc2c1	-2.17	-0.674
COc1ccc(-c2csc(Nc3ncccn3)n2)cc1OC	-2.57	-1.15
Cc1cc(N2CCN(C(=O)c3cccc(F)c3F)CC2)c(F)cc1[N+](=O)[O-]	-4.4	-1.92
CC(Oc1cccc(Cl)c1)C(=O)ON=C(N)c1ccncc1 (stereo not drawn)	0.422	0.235
c1ccc(OCCCc2nc(-c3ccccn3)no2)cc1	-2.46	-1.37
CCCNC(=O)C(=O)Nc1ccc(C(C)C)cc1	-1.6	-0.603
O=C1C2C3CC(C(Br)C3Br)C2C(=O)N1c1cccc2ccccc12 (stereo not drawn)	-3.98	-1.41
COC(=O)c1ccc(COC(=O)c2cnccn2)cc1	-1.44	-0.802
COCCCNC(=O)C1c2ccccc2C(=O)N(C)C1c1cccs1 (stereo not drawn)	-4.54	-1.13
Cc1cc(C)cc(NS(=O)(=O)c2ccc3[nH]cc(C(=O)NCc4cccs4)c(=O)c3c2)c1	-6.12	-1.5
COCCNCCCOc1cccc(Br)c1	-1.7	-0.634
Cc1cccn2c(=O)c3cc(C(=O)N(CC(C)C)CC(C)C)sc3nc12	-8.5	-2.41
CCOC(=O)c1ccc(CN(Cc2ccc(F)cc2)S(=O)(=O)c2cccc(Cl)c2)cc1	-6.34	-1.71
